Reference: PubChem BioAssay
Inconclusive results are not listed. Active and inactive are the calls of the source.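 The calls were made as follows, unless noted: active = viability loss from added drug above about 55%, and viability with drug at most 40%, in both replicates (limit read from the data, passing the limit was not always enough); inconclusive = both conditions met in only one replicate; inactive = neither replicate meets both conditions.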

Legend:
[1] = reducers of endogenous Her2 protein level, primary screen, SKBR3 breast tumor cells, AlphaScreen, ATP viability (AID 461;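 active = Her2 level under about 52% in both replicate screens, with viability over 70% of control, limit read from the data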;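 as to Her2 level: lower value means less Her2 protein in the cells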;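 as to viability: percent of carrier control wells set as 100% viability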); conditions: 18-24 h, measured here: SKBR3 viability, ATP luminescence, at 10 µM
[2] = target: Receptor tyrosine-protein kinase erbB-2 (Homo sapiens) (UniProt P04626); test: as above; conditions: 18-24 h, at 10 µM, stronger effect = lower value
[3] = SK-BR-3 cell growth inhibitors, pilot screen, 24 h, human (AID 572;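 active = viability at or below 10% of carrier control in both of two separate runs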;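 also: compound exposure lasted between 18 and 24 h rather than exactly 24 h; 100% = carrier-treated control wells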); conditions: SK-BR-3 viability, CellTiter-Glo luminescence, at 10 µM, stronger effect = lower value
[4] = growth inhibitors of H69AR lung tumor, primary screen, human, duplicate replicates (AID 580;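 active = viability at or under a set limit in both replicates, limit being median viability minus 3 SD, cut at about 48% in these data, passing the limit was not always enough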;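 also: 100% = mean luminescence of untreated wells and 0% = no signal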); conditions: H69AR lung tumor cells viability, ATP luminescence, 72 h; at 10 µM; stronger effect = lower value
[5] = reversal of MRP1-mediated doxorubicin resistance, pilot screen, H69AR cells, doxorubicin co-treatment (AID 601); conditions: CellTiter-Glo, 72 h, at 10 µM; for differential viability (reversal): stronger effect = higher value
[6] = 384-well plate pilot, post-Golgi transport modulator project, inhibition of yeast transport mutant growth (AID 636; in the data active = inhibition above about 31%); conditions: absorbance 615 nm, about 18 h, stronger effect = higher value
[7] = growth suppression of yeast trafficking mutant, preliminary HTS, modulators of trafficking downstream of Golgi apparatus project, 1536-format plate, OD 615 nm (AID 637; in the data active = inhibition above about 30%); conditions: yeast transport mutant growth, absorbance 615 nm, 18 h; stronger effect = higher value
[8] = HUVEC growth inhibition – cell-based, human, primary screen (AID 575;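 active = viability at or below 30% in both replicate assays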;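 also: 100% = median of untreated cell wells with 0.1% DMSO on each plate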); conditions: HUVEC proliferation, CellTiter-Glo luminescence, 72 h; at 10 µM; stronger effect = lower value
[9] = OD615 S. cerevisiae growth inhibition, permissive medium, pilot counter-assay, permissive growth control for S. cerevisiae lifespan shortening project (AID 705;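 active = growth inhibition above 25% in both replicates, a cutoff set 3 SD above the mean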); conditions: OD615, 24 h, at 10 µM, stronger effect = higher value
[10] = Restrictive medium S. cerevisiae growth inhibition, OD615, pilot screen of yeast lifespan reduction project, restrictive growth control (AID 706;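 active = growth inhibition above a set limit, 3 SD over mean compound inhibition, in both replicates, cut at about 43% in these data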;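 also: modified DeaD lifespan yeast strain shifted to restrictive glucose medium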); conditions: OD615, 48 h, at 10 µM, stronger effect = higher value
[11] = viability gain of MRP-1-high H69AR cells under doxorubicin, pilot screen, MRP-1 activator project, CellTiter-Glo, duplicate (AID 807;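 active = viability increase at or above a cutoff of the median across tested compounds plus 3 SD, cut at about 8.5% in these data, passing the limit was not always enough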;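 also: compound pretreatment 18-22 h then 72 h combined with doxorubicin; 0% = doxorubicin alone and 100% = vehicle without doxorubicin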); conditions: H69AR viability with doxorubicin, CellTiter-Glo luminescence; at 10 µM; stronger effect = higher value
[12] = growth suppression of beta-catenin knockout HCT116, pilot screen, human colon tumor cells (AID 823;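 active = cell viability at or below a set limit in both duplicate runs, the limit being the all-compound median minus 4 SD, cut at about 23% in these data, passing the limit was not always enough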;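 also: 0% = wells killed by 20 µM Hyamine and 100% = untreated DMSO cell wells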); conditions: CellTiter-Glo, 60 h, at 10 µM, stronger effect = lower value
[13] = growth suppression of PTEN-deleted HCT116, pilot screen, cell-based, HCT116 clonal line, CellTiter-Glo (AID 824;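 active = viability at or below 27.92% in each of two runs, the all-compound median minus 4 SD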;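 also: 0% = 20 µM Hyamine control and 100% = vehicle cell control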); conditions: 60 h, at 10 µM, stronger effect = lower value
[14] = inhibitors of the yeast RAM network, pilot screen, dse1pr::URA3 reporter, 5-FOA selection (AID 869;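 active = inhibition over a set limit, the all-compound mean plus 3 SD, in both replicate runs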;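 also: 0% = DMSO wells with no growth and 100% = 10 µM 1-NA-PP1 with full growth; RAM network block rescues cells from 5-FOA so hits raise OD615 growth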); conditions: S. cerevisiae dse1pr::URA3 5-FOA growth, OD615, 2 d; at 10 µM; stronger effect = higher value; strain carries analog-sensitive mutant Cbk1 kinase
[15] = H69AR cells + 2 uM doxorubicin, measured here: viability with 2 uM doxorubicin, stronger effect = lower value
[16] = H69AR cells, compound alone cytotoxicity

Chain of Receptor tyrosine-protein kinase erbB-2 (Homo sapiens) (P04626 whole entry, looked up): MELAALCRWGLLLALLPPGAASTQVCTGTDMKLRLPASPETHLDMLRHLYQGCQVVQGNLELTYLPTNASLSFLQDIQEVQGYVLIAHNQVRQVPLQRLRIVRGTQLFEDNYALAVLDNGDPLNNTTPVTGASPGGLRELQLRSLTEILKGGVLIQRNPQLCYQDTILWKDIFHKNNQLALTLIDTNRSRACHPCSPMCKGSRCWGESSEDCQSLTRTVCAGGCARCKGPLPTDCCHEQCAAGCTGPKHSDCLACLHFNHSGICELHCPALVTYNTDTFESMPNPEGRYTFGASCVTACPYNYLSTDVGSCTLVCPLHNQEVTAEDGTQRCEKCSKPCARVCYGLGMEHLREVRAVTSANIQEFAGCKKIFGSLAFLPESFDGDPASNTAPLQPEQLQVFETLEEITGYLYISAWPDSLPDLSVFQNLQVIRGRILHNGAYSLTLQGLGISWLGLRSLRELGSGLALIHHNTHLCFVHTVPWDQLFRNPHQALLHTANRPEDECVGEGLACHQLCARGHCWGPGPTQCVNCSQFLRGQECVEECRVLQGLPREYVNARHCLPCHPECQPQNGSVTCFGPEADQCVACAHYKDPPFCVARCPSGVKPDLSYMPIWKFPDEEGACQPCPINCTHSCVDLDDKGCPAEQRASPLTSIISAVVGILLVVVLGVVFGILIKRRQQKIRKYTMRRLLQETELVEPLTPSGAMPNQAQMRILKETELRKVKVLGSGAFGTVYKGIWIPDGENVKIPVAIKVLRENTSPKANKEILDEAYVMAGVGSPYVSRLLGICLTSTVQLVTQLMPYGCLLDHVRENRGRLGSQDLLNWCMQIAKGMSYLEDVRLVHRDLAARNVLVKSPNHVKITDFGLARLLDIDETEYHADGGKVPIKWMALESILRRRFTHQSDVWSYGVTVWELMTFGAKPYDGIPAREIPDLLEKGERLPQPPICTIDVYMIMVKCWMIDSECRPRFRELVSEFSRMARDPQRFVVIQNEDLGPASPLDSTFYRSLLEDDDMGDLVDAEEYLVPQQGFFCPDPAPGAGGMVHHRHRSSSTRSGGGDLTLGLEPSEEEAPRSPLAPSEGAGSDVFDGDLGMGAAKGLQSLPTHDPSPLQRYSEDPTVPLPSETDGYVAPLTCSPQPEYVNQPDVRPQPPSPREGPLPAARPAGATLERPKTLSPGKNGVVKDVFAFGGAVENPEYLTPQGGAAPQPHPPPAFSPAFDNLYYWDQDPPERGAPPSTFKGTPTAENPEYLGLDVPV

Row | Compound | viability [1] | Her2 level [2] | viability [3] | viability [4] | differential viability (reversal) ([5]; H69AR cells + 2 uM doxorubicin) | viability [5, 15] | viability [5, 16] | inhibition [6] | inhibition [7] | viability [8] | growth inhibition [9] | growth inhibition [10] | viability increase [11] | viability [12] | viability [13] | inhibition [14]
1 | COCc1cc(=O)[nH]c(Nc2nc3ccccc3o2)n1 | 112% | 80% (inactive) | 112% (inactive) | 30.3% (active) | -9.32% (inactive) | 39.6% | 30.3% | -4.27% (inactive) | -6.72% (inactive) | – | – | – | – | – | – | –
2 | COc1ccccc1NC(=O)NCCCN1CCN(c2cccc(Cl)c2)CC1 | 77% | 70.5% (inactive) | 77% (inactive) | 72.6% (inactive) | -14.3% (inactive) | 86.8% | 72.6% | 4.4% (inactive) | -7.7% (inactive) | – | – | – | – | – | – | –
3 | COc1ccc(-c2nc(N)nc(C)c2Oc2ccccc2Br)c(O)c1 | 96% | 74% (inactive) | 96% (inactive) | 5.08% (active) | -12.7% (inactive) | 17.8% | 5.08% | -4.34% (inactive) | 57.6% (active) | – | – | – | – | – | – | –
4 | CC(C)Cc1nc(N2CCN(C(=O)c3ccco3)CC2)c(C#N)c2c1CCC2 | 172% | 93% (inactive) | 172% (inactive) | 84.5% (inactive) | 2.99% (inactive) | 81.5% | 84.5% | -6.71% (inactive) | 1.15% (inactive) | – | – | – | – | – | – | –
5 | CCCOc1ccccc1C1CC(=O)Nc2cc3c(cc21)OCCO3 (configuration not stated) | 84% | 67% (inactive) | 84% (inactive) | 34.3% (active) | -39.2% (inactive) | 73.5% | 34.3% | -4.93% (inactive) | -2.3% (inactive) | – | – | – | – | – | – | –
6 | Cc1nc2cc(N3CCCCC3)c(NC(=O)c3cccnc3)cc2c(=O)n1Cc1ccccc1 | 64% | 67.5% (inactive) | 64% (inactive) | 28.9% (active) | 6.91% (inactive) | 22% | 28.9% | 2.11% (inactive) | -8.33% (inactive) | – | – | – | – | – | – | –
7 | CN1CCc2nc(SCCOc3ccccc3)c(C#N)cc2C1 | 150% | 25% (active) | 150% (inactive) | 84.8% (inactive) | -13.7% (inactive) | 98.5% | 84.8% | -1.69% (inactive) | 0.67% (inactive) | – | – | – | – | – | – | –
8 | Clc1ccc(Cl)c(-c2nn3c(COc4ccccc4)nnc3s2)c1 | 96% | 69% (inactive) | 96% (inactive) | 72.9% (inactive) | 1.02% (inactive) | 71.9% | 72.9% | -5.07% (inactive) | 5.32% (inactive) | – | – | – | – | – | – | –
9 | Nc1ncnc2oc(-c3ccco3)c(-c3ccco3)c12 | 96.5% | 77% (inactive) | 96.5% (inactive) | 75.7% (inactive) | 7.29% (inactive) | 68.4% | 75.7% | -0.13% (inactive) | -4.03% (inactive) | – | – | – | – | – | – | –
10 | Cc1ccc(C(=O)/C=C/Nc2cccc(O)c2)cc1 | 111% | 76% (inactive) | 111% (inactive) | 85.1% (inactive) | 3.02% (inactive) | 82.1% | 85.1% | -7.03% (inactive) | -1.83% (inactive) | – | – | – | – | – | – | –
11 | CCOc1ccc2nc(NC(=O)CSc3nc4ccccc4c(=O)n3Cc3ccco3)sc2c1 | 82.5% | 84% (inactive) | 82.5% (inactive) | 45.2% (active) | -0.105% (inactive) | 45.4% | 45.2% | -5.95% (inactive) | -1.97% (inactive) | – | – | – | – | – | – | –
12 | Nc1nc(N2CCN(C/C=C/c3ccccc3)CC2)nc2ccccc12 | 80.5% | 98.5% (inactive) | 80.5% (inactive) | 92% (inactive) | 5.93% (inactive) | 86.1% | 92% | -5.07% (inactive) | -2.13% (inactive) | – | – | – | – | – | – | –
13 | Cc1cccc(NC(=O)c2cc(NC(=O)c3ccco3)ccc2N2CCCCC2)c1 | 85% | 80.5% (inactive) | 85% (inactive) | 65.9% (inactive) | 17.8% (inactive) | 48% | 65.9% | -4.4% (inactive) | 2.46% (inactive) | – | – | – | – | – | – | –
14 | COc1cc(C(=O)Nc2nc(-c3cccs3)cs2)cc(OC)c1OC | 86% | 82% (inactive) | 86% (inactive) | 22.9% (active) | -14.2% (inactive) | 37.2% | 22.9% | 1.51% (inactive) | 23.6% (inactive) | – | – | – | – | – | – | –
15 | CC(=O)Nc1ccc(N=Cc2nc(-c3ccc(C)cc3)oc2O)cc1 | – | – | 102% (inactive) | 94.5% (inactive) | 1.61% (inactive) | 92.9% | 94.5% | 0% (inactive) | -1.8% (inactive) | 96.2% (inactive) | – | – | – | – | – | –
16 | O=C(NC1CCCc2ccccc21)C1CCN(c2nnc(-n3cccc3)s2)CC1 (configuration not stated) | 84.5% | 94.5% (inactive) | 84.5% (inactive) | 97.3% (inactive) | 6.74% (inactive) | 90.6% | 97.3% | 1.41% (inactive) | -2% (inactive) | – | -1.88% (inactive) | -6.53% (inactive) | -4.06% (inactive) | 89.5% (inactive) | 85% (inactive) | 1.14% (inactive)
17 | CNCCCC1c2ccccc2C=Cc2ccccc21 | – | – | 82% (inactive) | 92% (inactive) | 15.2% (inactive) | 76.7% | 92% | – | – | 69.5% (inactive) | – | – | – | – | – | –
18 | O=S(=O)(Nc1ccc2c(c1)OCO2)c1ccc(Br)s1 | 92% | 79% (inactive) | 92% (inactive) | 96.8% (inactive) | 0.44% (inactive) | 96.3% | 96.8% | -4.47% (inactive) | -10.7% (inactive) | – | – | – | – | – | – | –
19 | Cn1c(=O)n(CCN2CCOCC2)c(=O)c2c1nc1n2CCN1c1ccccc1 | 41.5% | 102% (inactive) | – | 67.9% (inactive) | 4.43% (inactive) | 63.5% | 67.9% | 3.51% (inactive) | -2.54% (inactive) | 52.8% (inactive) | – | – | – | – | – | –
20 | COc1cc(C)nc(N2CCCC(C(=O)Nc3cccc(Cl)c3Cl)C2)n1 (configuration not stated) | 71% | 62.5% (inactive) | 71% (inactive) | – | -1.86% (inactive) | 58.3% | 56.4% | 0.39% (inactive) | -10.2% (inactive) | – | – | – | – | – | – | –
21 | O=C(CCCCCn1c(=S)[nH]c2cc3c(cc2c1=O)OCO3)N1CCN(Cc2ccccc2)CC1 | 83% | 77.5% (inactive) | 83% (inactive) | – | 7.46% (inactive) | 55.3% | 62.7% | -4.73% (inactive) | -0.66% (inactive) | – | – | – | – | – | – | –
22 | CC(=Nc1cccc(O)c1)c1sc2ccccc2c1O | 103% | 71.5% (inactive) | 103% (inactive) | – | -38.1% (inactive) | 92.5% | 54.5% | -5.79% (inactive) | -3.33% (inactive) | – | – | – | – | – | – | –
